SW480 rerep = induces DNA re-replication in SW480 colon adenocarcinoma cells; AID 624297; 1.8% of 340,000 active; Potency, µM (doses to about 46.1 µM), for inactives: top-dose re-replication activation, actives largely listed as activators; SW480 DNA re-replication, Hoechst DNA content imaging, 48 h; note: % of control where 0% means no effect; nearly all actives have a fitted effect of over 55% in size
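Cells (250 per well) received 23 nL compound or DMSO by pin tool and were kept 48 hr at 37 C, 5% CO2. Nuclei were then stained with Hoechst for 40 min and scanned for DNA content.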
ELG1 repair inh = ELG1-dependent DNA repair inhibition; HEK293T ELG1-luciferase reporter, luminescence, 16 h; DNA damage induced by 5-fluorouridine; Potency, µM (doses to about 46.1 µM), without a hit: at the top dose activity change, negative = inhibition, hits mostly inhibitors; 2.3% of 330,000 active; note: % is set by controls: 0 for no effect and ±100 for the full control effect; nearly all actives have a fitted effect of over 55% in size
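In this reporter screen, reduction of luminescence relative to DMSO vehicle indicated activity. Compounds and 5-fluorouridine were added together to 2,000 cells per well, incubated for 16 hr at 37 °C, then developed with ONE-Glo.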
KB-3-1 cytotox = kills parental KB-3-1 adenocarcinoma cells | KB-3-1 viability, CellTiter-Glo ATP luminescence, 72 h | Potency, µM (series often up to 46.1 µM), hits mostly cytotoxic | 1.4% of 400,000 active; note: % is set by controls: 0 for no effect and ±100 for the full control effect; nearly all actives have a fitted effect of over 60% in size
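Screening of KB-3-1 cells (DMEM, 10% FBS, phenol-red free) ran from lowest to highest compound concentration; after 72 h at 37 °C viability was read luminescently and curves fitted.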
MCF10A rerep = inducers of DNA re-replication in MCF 10A breast cells. MCF 10A DNA re-replication, Hoechst nuclear intensity, 48 h. Potency, µM (titrated, usually from 46.1 µM), without a hit: top-dose activity, positive = re-replication, hits mostly activators. 2.9% of 350,000 active; note: % of control where 0% means no effect; nearly all actives have a fitted effect of over 50% in size
KB-V1 MDR tox = kills drug-selected multidrug resistant KB-V1 cells; 3.4% of 400,000 active; KB-V1 MDR cells viability, CellTiter-Glo, 72 h; Potency, µM (highest dose often 46.1 µM), hits mostly cytotoxic; AID 1347076; note: % is set by controls: 0 for no effect and ±100 for the full control effect; nearly all actives have a fitted effect of over 60% in size
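KB-V1, DMEM (no phenol red) + 10% FBS; cpd pin-transferred, titration series; 72 h, 37 degrees C; CellTiter-Glo, luminescence. Data normalized, curve-fit.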
An asterisk follows results filed as active; i = inactive; u = inconclusive; x = no result given; [ ] = another dose, or the depositor's remark. Hits are enriched below; roughly 8.1% of the tested compounds scored in any of these assays. Calls come from the whole dose curve; as a rule, active = well fitted curve in the direction sought with a large enough effect; inconclusive = small, poorly fitted or top-dose-only effect, or another doubt; inactive = no such curve, though single readings can be large; an effect the other way counts as inactive or inconclusive. Potency is the fitted concentration of half-maximal effect.

SMILES	SW480 rerep	ELG1 repair inh	KB-3-1 cytotox	MCF10A rerep	KB-V1 MDR tox
Cc1ccc(N(C)S(=O)(=O)c2ccc(-c3cc(C)no3)s2)cc1	u	-23%	i	9.2µM*	u
O=C(c1ccccc1)N1CCN(C(=O)c2ccc(OC(F)(F)F)cc2)CC1	-4%	u	i	0%	i
CN(c1ccccc1)S(=O)(=O)c1cccc(NC(=O)c2cc(=O)c3ccccc3o2)c1	-1%	15µM*	i	26µM*	u
O=S(=O)(Nc1ccc2c(c1)OCO2)c1ccc(Br)s1	u	0%	i	18µM*	i
COCCN1C[C@@H](CO)O[C@@H](n2cnc3c(N4CCOCC4)ncnc32)C1	x	x	i	x	i
Cc1ccc(S(=O)(=O)N(Cc2cccc(C(F)(F)F)c2)C(=O)N2CCN(C)CC2)cc1	-20%	3%	i	u	i
Cc1ncn(C23CC4CC(CC(C4)C2)C3)n1	-4%	14%	i	0%	u
CCOC(=O)c1[nH]c(C)c(C(=O)N2CCOCC2)c1C	-3%	9%	i	-4%	i
Clc1ccc(-c2nnc(SCc3cn4ccsc4n3)n2CC2CCCO2)cc1 (stereo not drawn)	-2%	-2%	i	10%	i
Cc1ccc(NC(=O)COC(=O)Cc2c[nH]c3ccccc23)cc1C	-5%	0%	i	7%	i
COc1ccc(S(=O)(=O)N2CCOCC2)cc1NC(=O)COc1ccc(C)cc1	9%	u	x	-3%	x
CCCc1nc2ccccc2c(=O)n1/N=C/c1ccccc1O	u	u	i	u	16µM*
Cc1cccc(S(=O)Cc2ccc(C(=O)N3CCOCC3)o2)c1 (stereo not drawn)	13%	1%	i	0%	i
COc1ccc(NC(=O)Nc2ccc(OC)c(OC)c2)c([N+](=O)[O-])c1	-1%	u	i	u	i
COc1ccc(-c2cc(C(F)F)n3ncc(C(=O)n4ccnc4C)c3n2)cc1	u	-6%	i	16µM*	i
CCOC(=O)N1CCN(C(=O)C[C@@H]2C[C@@]3(C(=O)OCC)CCCC=C3N(CCc3ccc(OC)c(OC)c3)C2=O)CC1	x	x	i	x	i
CCN1CCN(C(c2cccs2)C(C)NC(=O)c2ccccc2OC)CC1 (stereo not drawn)	-2%	13%	i	12%	i
COc1ccccc1C(=O)NC(C)C(c1cccs1)N1CCN(C)CC1 (stereo not drawn)	3%	12%	i	-9%	18µM*
CC(=O)Nc1ccc(NS(=O)(=O)C(F)(F)F)cc1	-4%	28%	i	10%	i
Cc1cc(C2C(=O)CC(=O)CC2c2ccccc2)on1 (stereo not drawn)	-5%	4%	i	-9%	i
Cn1cc([N+](=O)[O-])c(C(=O)Nc2ccc(C(=O)N3CCCCC3)cc2)n1	15µM*	2%	23µM*	21µM*	u
O=C(Nc1nc(=O)c2ccccc2s1)c1ccc(F)cc1	-3%	u	i	u	i
CC(C)CN(C(=O)COC(=O)/C=C/c1ccccc1)C1CCS(=O)(=O)C1 (stereo not drawn)	-19%	9%	i	7%	i
CCOC(=O)c1c(CN(C)C)n(-c2ccc(C)cc2)c2cc(Br)c(O)cc12	27%	-9%	i	u	u
CCCCCCOc1ccc(OC(=O)c2ccncc2)cc1	u	u	i	23µM*	i
SMILES	SW480 rerep	ELG1 repair inh	KB-3-1 cytotox	MCF10A rerep	KB-V1 MDR tox
O=C(CSc1nnc(CNc2ccc(F)cc2)o1)N1c2ccccc2Sc2ccccc21	-2%	u	u	10%	3.3µM*
CCOc1cc2c(cc1O)C(=NOC)CC1C2CCC2(C)C(O)CCC12 (stereo not drawn)	5.8µM*	x	0.65µM*	2.1µM*	0.52µM*
CCOC(=O)c1c(NC(=O)C(=O)N/N=C/c2ccc(OCC)cc2)sc2c1CCCCC2	1%	-2%	i	1%	16µM*
O=C(O)c1ccccc1SCc1ccc2c(c1)OCO2	-6%	x	i	6%	i
COc1cc(NC(=O)C2CCCN(S(=O)(=O)c3cccc4nsnc34)C2)cc(OC)c1 (stereo not drawn)	-11%[9.22 µM]	23µM*	i	5%	i
Cc1cc(C)c(C#N)c(Nc2ccc(F)cc2)n1	-51%	2%	i	9%	i
COC(=O)c1ccc2nc(-c3ccc(C)cc3)c(Cc3cccc(F)c3)n2c1	x	x	i	x	u
COc1c(C=O)c2c(c(OC)c1OC)-c1ccc(OC)c(=O)cc1C(NC(C)=O)CC2 (stereo not drawn)	0.1µM*	x	0.0092µM*	u	u
Cc1ccc(C)c(N(C(=O)c2nsc(Cl)c2Cl)C(C(=O)NC2CCCC2)c2ccc(O)cc2)c1 (stereo not drawn)	17%	-22%	21µM*	11%	u
CN(Cc1ccccc1)S(=O)(=O)c1ccc(NC(=S)NC(=O)C2CCCCC2)cc1	u	u	u	23µM*	u
Cc1ccc2[nH]c3c(=S)nc[nH]c3c2c1	18%	u	i	1%	u
CC(=O)NCc1ccc(C(=O)COC(=O)COc2ccccc2)s1	u	0%	i	-2%	i
Cc1nn(Cc2ccc(Cl)cc2Cl)c(C)c1NC(=O)NC12CC3CC(CC(C3)C1)C2	3%	u	u	u	15µM*
Cc1ccccc1CN1CCC(Oc2ccc(C(=O)N3CCCC3)cc2)CC1	0%	14%	i	u	i
CC(OC(=O)c1cc2sccc2n1C)C(=O)NCC1CCCO1 (stereo not drawn)	-2%	-10%	i	6%	i
COc1ccc(Cl)cc1NS(=O)(=O)c1cccc(C(=O)NC2CC2)c1	-5%	0%	i	-5%	18µM*
O=S(=O)(Nc1ccc(-c2nc3cccnc3s2)cc1)c1ccc(Cl)s1	-2%	u	i	8.2µM*	i
CC1Cc2ccccc2N1C(=O)CSc1nnc(CNc2ccccc2)o1 (stereo not drawn)	-2%	-5%	u	-3%	16µM*
Cc1ccc(Cn2ncc3c(NCCCN4CCOCC4)ncnc32)cc1	1%	-18%	i	3%	i
Cc1ccc(-c2nc(S(=O)(=O)c3ccc(C)cc3)c(SCC(=O)NCC3CCCO3)o2)cc1 (stereo not drawn)	-3%	-3%	i	-1%	i
O=C(NCc1ccccc1)Nc1cccn(Cc2ccc(F)cc2)c1=O	1%	-11%	i	-1%	12µM*
Cc1ccc(CNC(=O)Cn2nnc3ccccc3c2=O)cc1	-5%	15%	i	-2%	i

From PubChem BioAssay
